CHT allo act: allosterically activates the human high affinity choline transporter | B-score at 10 µM | AID 488977 | CHT-expressing cells, membrane potential dye, choline EC20; stronger effect = higher value; LV-AA mutant CHT in HEK293 cells | 310,000 compounds, 0.49% hits | Q9GZV3;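 active = initial fluorescence not abnormally high and integrated response B-score, plate-corrected, over 3 SD above library mean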
Target sequence (Q9GZV3 whole entry, looked up): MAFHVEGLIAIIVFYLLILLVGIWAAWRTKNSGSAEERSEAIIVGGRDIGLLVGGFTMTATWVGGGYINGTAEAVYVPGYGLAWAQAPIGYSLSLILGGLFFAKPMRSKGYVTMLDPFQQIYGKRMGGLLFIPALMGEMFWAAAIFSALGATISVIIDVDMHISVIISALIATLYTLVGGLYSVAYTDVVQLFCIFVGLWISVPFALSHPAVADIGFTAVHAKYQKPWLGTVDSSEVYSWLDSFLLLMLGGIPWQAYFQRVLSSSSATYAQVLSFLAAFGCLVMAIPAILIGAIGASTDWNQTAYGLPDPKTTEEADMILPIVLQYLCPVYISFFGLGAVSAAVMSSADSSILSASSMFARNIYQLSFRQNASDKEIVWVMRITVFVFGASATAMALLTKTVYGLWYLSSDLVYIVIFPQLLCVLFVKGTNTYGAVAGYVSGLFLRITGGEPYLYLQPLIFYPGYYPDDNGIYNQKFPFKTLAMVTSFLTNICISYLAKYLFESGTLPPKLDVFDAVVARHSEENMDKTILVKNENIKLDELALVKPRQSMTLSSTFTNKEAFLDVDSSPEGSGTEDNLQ
CHT inh: inhibitors of human choline transporter CHT; CHT-expressing cells, membrane potential dye, choline response; stronger effect = lower value; Q9GZV3; 310,000 compounds, 0.86% hits; B-score at 10 µM;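 active = B-score over 3 SD under the library average, and starting fluorescence ratio not unusually high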;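 also: choline stimulus applied at its EC90 after an EC20 pre-addition; B-score computed on integrated fluorescence ratio after choline addition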
PREPL inhibitor: inhibits the human prolyl oligopeptidase-like enzyme. inhibition, % at 5.96 µM. Q4J6C6. 320,000 compounds, 0.68% hits. recombinant PREPL, fluorescence polarization activity-based probe; in the data active = inhibition above about 43%
AI-2 QS mod: modulates the Vibrio harveyi AI-2 quorum sensing system; 300,000 compounds, 0.4% hits; activity change, % at 7.5 µM; AID 2094; Vibrio harveyi JMH597 AI-2 luminescence/OD600 ratio, 9 h; stronger effect = lower value; strain lacks LuxN and CqsS sensors; 0 = neutral-control median; in the data active = activity change below about -75%, passing the limit was not always enough;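 also: luminescence divided by OD600 gain over 9 h not by final OD600 alone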
ALR inh: blocks human ALR sulfhydryl oxidase activity | 290,000 compounds, 3.8% hits | purified ALR, DTT oxidation, H2O2 HRP-luminol luminescence | inhibition, % (no concentration beside the values) | P55789;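 active = mean replicate inhibition above about 79%, with every replicate also reaching it, limit read from the data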
CHT act confirm: confirmation of human choline transporter (CHT) activators. shares compounds with CHT allo act. activation, % at 10 µM. CHT-expressing cells, membrane potential dye fluorescence (FDSS); % of choline EC20–EC90 response window; HEK293 expressing CHT LV-AA mutant; choline added at its EC20. 2,500 compounds, 91% hits;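 active = primary screen active, with duplicate mean activation above negative control mean plus 3 SD, cut at about 11% in these data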
HEK293 MP dye: counter-screen for CHT activators: effect in parental HEK293 cells | shares compounds with CHT allo act | membrane potential dye fluorescence (FDSS); measured after EC20 choline addition | ratio readout change at 10 µM, hits read low | 2,500 compounds, 62% hits | AID 623908;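 active = duplicate-averaged ratio beyond 3 SD from buffer wells, up or down, though filed actives are nearly all decreases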
Of the large screens only hits and unclear results are named; the others gave an inactive call (follow-up assays come after a bar, where shown). Sampled rows, rich in hits. Any-hit rate of the full collection: about 5%.

Oc1ccc(N2CCN(c3ncnc4sc(-c5ccccc5)cc34)CC2)cc1	none (no result: CHT allo act, CHT inh, PREPL inhibitor, ALR inh)
O=C(COc1ccc(Br)cc1)Nc1ccncc1	none
CCOC(=O)c1c(CSc2ccsc2)n(C)c2cc(Br)c(O)c(CN(C)C)c12	CHT allo act 6.8, ALR inh 97 | CHT act confirm 40 | HEK293 MP dye inactive
COc1ccccc1C(=O)Nc1ccc(C(=O)O)cc1	none
O=C1c2ccccc2C(=O)N1CC(O)Cn1nnc2ccccc21 (stereo unspecified)	none
CC(C)C[C@H](NC(=O)N1CCn2c1nc1ccccc12)C(=O)N1CCCCC1	none
Cc1ccsc1/C=N\NC(=O)Cn1nnc2ccccc21	none
O=S(=O)(c1ccc(Cl)nc1)N1CCCC1	none (no result: CHT allo act, CHT inh, AI-2 QS mod)
O=S(=O)(NCCCc1ccccc1)c1cccc2nsnc12	none
CC(=O)NCCc1nc2cc(NC(=O)c3cccc([N+](=O)[O-])c3)ccc2n1C	none (no result: PREPL inhibitor)
NC(=O)c1ccccc1NC(=O)CCc1ccccc1	none
FC(F)(F)c1cccc(NC(=S)N2CCCC2)c1	none (no result: ALR inh)
CN(C)CCCN(C(=O)c1ccc2c(c1)CCCC2)c1nc2ccc(Cl)cc2s1	none
CN(C)CCNC(=O)c1onc(CSc2ccncc2)c1C(=O)NCCN(C)C	none | CHT act confirm 50 | HEK293 MP dye -58
CCn1c2c(c(=N)c3c1CCC3)CCCC2	CHT allo act 9.3 (no result: ALR inh) | CHT act confirm 68 | HEK293 MP dye -65
CC(=O)N1CCC(=NNc2ccnc3cc(Cl)ccc23)CC1	none | CHT act confirm 41 | HEK293 MP dye -24
CC(=O)c1cccc(NC(=S)N2CCN(S(=O)(=O)c3ccc(F)cc3)CC2)c1	none
N=c1n(CCN2CCCCC2)c2ccccc2n1CC(O)c1cccc(Br)c1 (stereo unspecified)	CHT allo act 11.3 (no result: ALR inh) | CHT act confirm 37.4 | HEK293 MP dye inactive
O=C(NCCCn1ccnc1)c1cc(-c2ccncc2)nc2ccccc12	CHT allo act 6.3 | CHT act confirm 60 | HEK293 MP dye -59
COc1ccc(C(=O)Nc2nc(C)cc(C)n2)cc1[N+](=O)[O-]	none (no result: ALR inh) | CHT act confirm 19 | HEK293 MP dye -39
CN(C)c1ccnc(Nc2ccc(O)cc2)c1C#N	CHT allo act 7 | CHT act confirm 52 | HEK293 MP dye -46
Cc1ccccc1SCC(=O)Nc1cc(C(F)(F)F)ccc1N1CCOCC1	none | CHT act confirm 36 | HEK293 MP dye inactive
Nc1cc2c(cc1Cl)N(Cc1ccccc1)C(=O)CO2	none (no result: CHT allo act, CHT inh, AI-2 QS mod, ALR inh)
CC(C)c1ccc(NC(=S)NCCc2c[nH]c3ccccc23)cc1	none
CCOC(=O)[C@@H]1[C@H]2COc3ccc(Br)cc3[C@@H]2N2C(=O)N(c3ccccc3)C(=O)[C@@]12C	CHT allo act 8.68 | CHT act confirm 20.5 | HEK293 MP dye inactive
Cc1ccc(S(=O)(=O)N2CCOCC2)cc1C(=O)Nc1ccc(S(=O)(=O)Nc2nccs2)cc1	none
Cc1ccc(CNC(=O)C(=O)NCCC2CCCCN2S(=O)(=O)c2ccccc2)cc1 (stereo unspecified)	CHT allo act 8.5 | CHT act confirm inactive | HEK293 MP dye inactive
CCCC[C@@H]1C[C@H]1[C@@H](NC(=O)c1cccs1)c1ccc(Cl)cc1	none | CHT act confirm 29 | HEK293 MP dye inactive
CC(=O)Nc1ccc(N2C(=O)CC(Sc3nc(C)cc(C)n3)C2=O)cc1 (stereo unspecified)	none
Cc1cc2nc(C)n(CCCN)c2cc1C	CHT allo act 8.4 | CHT act confirm 69 | HEK293 MP dye -73
CCOC(=O)c1c(C)n(-c2ccc(C)cc2)c2ccc(O)c(CN(C)C)c12	CHT allo act 8.8 | CHT act confirm 15 | HEK293 MP dye inactive
N=c1n(CCN2CCCC2)c2ccccc2n1CC(O)c1ccco1 (stereo unspecified)	none | CHT act confirm 38.1 | HEK293 MP dye -24.9
CN1C2=NCCN2C(=O)c2ccccc21	CHT allo act 9.4 | CHT act confirm 29 | HEK293 MP dye -52

Bioassay records as filed in PubChem.
